Bioassay records from PubChem BioAssay.
RGS16-Gao: modulates binding between human RGS16 and Galphao; binding response (% of control), % at 10 µM; AID 1441; bead-based flow cytometry RGS16-Galphao binding, fluorescence; actives lie on both sides; 220,000 compounds, 0.38% hits;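 also: Galphao activated by GDP with aluminum fluoride before binding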
Target sequence (O15492 whole entry, looked up): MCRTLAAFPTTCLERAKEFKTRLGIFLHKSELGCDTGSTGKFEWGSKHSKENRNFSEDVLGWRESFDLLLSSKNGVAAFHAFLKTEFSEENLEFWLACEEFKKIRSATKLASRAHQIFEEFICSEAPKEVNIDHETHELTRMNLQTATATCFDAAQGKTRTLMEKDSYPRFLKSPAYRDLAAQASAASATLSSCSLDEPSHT
Target sequence (P09471 whole entry, looked up): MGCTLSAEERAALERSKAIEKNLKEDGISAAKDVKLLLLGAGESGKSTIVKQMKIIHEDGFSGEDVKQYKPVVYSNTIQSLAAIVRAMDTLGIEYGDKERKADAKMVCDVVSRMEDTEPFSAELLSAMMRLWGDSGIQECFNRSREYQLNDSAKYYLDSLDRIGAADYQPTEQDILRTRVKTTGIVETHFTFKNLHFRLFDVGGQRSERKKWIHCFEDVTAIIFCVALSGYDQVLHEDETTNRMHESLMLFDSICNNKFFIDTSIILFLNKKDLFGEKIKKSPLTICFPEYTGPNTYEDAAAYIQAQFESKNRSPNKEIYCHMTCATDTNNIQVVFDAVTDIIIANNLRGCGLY
RGS4-Gao reg: human RGS4-Galphao interaction regulation. P09471. binding response (% of control), % at 10 µM. 220,000 compounds, 0.33% hits. Multiplexed bead flow cytometry, RGS4-Galphao binding; actives lie on both sides; in the data active = binding response below about 49% or above about 150%; inactive = in between;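 also: fluorescent Galphao activated with aluminum fluoride binding bead-coupled RGS4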
Target sequence (P09471 whole entry, looked up): as above
RGS7-Gao: modulates binding of RGS7 to human Galphao; P09471; Multiplexed bead flow cytometry; actives lie on both sides; binding response (% of control), % at 10 µM; 220,000 compounds, 0.35% hits; in the data active = binding response below about 49% or above about 150%; inconclusive = no clear call, values can overlap the other calls; inactive = in between;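 also: fluorescent Galphao held in activated GDP-AlF4 state binding bead-coupled RGS7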
RGS8-Gao reg: human RGS8-Galphao interaction regulation. P09471. multiplexed bead flow cytometry, RGS8-Galphao binding; actives lie on both sides. response (percent of control binding), % at 10 µM. 220,000 compounds, 0.34% hits; in the data active = response below about 60% or above about 140%; inactive = in between;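 also: Galphao activated as the GDP aluminium fluoride complex binding bead-coupled RGS8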
Avidin bead fluor: avidin bead compound fluorescence profile; Avidin beads, compound fluorescence 488/530 nm, flow cytometry; active compounds read high; fluorescence (KMESF) at 10 µM; 220,000 compounds, 0.38% hits; in the data active = fluorescence above about 47
GSH bead fluor: compound fluoresces at 488/530 nm on GSH beads. GSH beads flow cytometry, compound fluorescence 488/530 nm; active compounds read high. 190,000 compounds, 0.25% hits. fluorescence (KMESF) at 10 µM; in the data active = fluorescence above about 89;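 also: glutathione beads carrying GST-tagged Bcl family fusion proteins plus one bare bead set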
RGS4-Gao HTS: regulators of human RGS4-Galphao interaction; 1,600 compounds, 99% hits; AID 1504; shares compounds with RGS16-Gao; RGS4–Galpha-o binding response, % at 10 µM; multiplexed bead flow cytometry, RGS–Galpha-o binding;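 also: fluorescently labeled Galpha-o bound to GDP with aluminium fluoride binding biotinylated RGS beads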
Biotin-avidin: counter-screen: compounds disrupting biotin binding to avidin beads; shares compounds with RGS16-Gao; streptavidin beads, fluorescein-biotin binding, flow cytometry; inhibition, % at 10 µM; 1,700 tested, under 10 active;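 active = inhibition above 50%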;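 also: median green fluorescence of gated singlet beads compared with DMSO control wells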
RGS8-Gao confirm: confirmation of regulators of human RGS8-Galphao interaction; shares compounds with RGS16-Gao; bead-based flow cytometry RGS8-Galphao binding, fluorescence; actives lie on both sides; binding response (% of control), % at 10 µM; 1,700 compounds, 3% hits; in the data active = binding response below about 72% or above about 130%; inactive = in between;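 also: Galphao activated as GDP AlF4 complex before binding bead RGS8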
RGS7-Gao single: RGS7-Galphao interaction regulation, single point confirmation; shares compounds with RGS16-Gao; bead-based flow cytometry RGS7-Galphao binding; actives lie on both sides; 1,700 compounds, 7.8% hits; response (percent of control binding), % at 10 µM; AID 1837; in the data active = response below about 75% or above about 130%; inactive = in between;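 also: fluorescent Galphao activated with GDP and aluminum fluoride binding bead-coupled RGS7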
RGS16-Gao single: RGS16-Galphao interaction regulation, single point confirmation | shares compounds with RGS16-Gao | bead-based flow cytometry, RGS16-Galphao binding; actives lie on both sides | AID 1838 | 1,700 compounds, 4% hits | response (% of control binding), % at 10 µM; in the data active = response below about 74% or above about 130%; inactive = in between;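 also: Galphao activated as the GDP aluminium fluoride complex binding bead-coupled RGS16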
RGS4-Gao confirm: confirmation of regulators of human RGS4-Galphao interaction; shares compounds with RGS16-Gao; RGS4-Galphao binding, multiplexed bead flow cytometry; actives lie on both sides; binding response (% of control), % at 10 µM; 1,700 compounds, 4% hits; AID 1840; in the data active = binding response below about 74% or above about 130%; inactive = in between
RGS19-Gao conf: RGS19-Galphao interaction regulation, single point confirmation | response (percent of control binding), % at 10 µM | bead-based flow cytometry RGS19-Galphao binding; actives lie on both sides | AID 1841 | 1,700 compounds, 5% hits | shares compounds with RGS16-Gao; in the data active = response below about 50% or above about 160%; inactive = in between
Numbers stand for hits; i = inactive; ? = inconclusive; nt = no result shown; [ ] = remark or other dose. Compounds with a hit are over-represented: about 1.2% of the library has one in this group of screens. Unless noted, no rule for the calls is given here.

SMILES	RGS16-Gao	RGS4-Gao reg	RGS7-Gao	RGS8-Gao reg	Avidin bead fluor	GSH bead fluor	RGS4-Gao HTS	Biotin-avidin	RGS8-Gao confirm	RGS7-Gao single	RGS16-Gao single	RGS4-Gao confirm	RGS19-Gao conf
C/C(CC(=O)Nc1ccc2c(c1)OCO2)=N\NC(=O)C(c1ccccc1)c1ccccc1	15	i	i	i	i	i	87	i	i	i	i	i	i
Cn1c(COc2ccccc2)nnc1SCC(=O)Nc1ccc(S(N)(=O)=O)cc1	nt	nt	nt	nt	nt	i	nt	i	i	i	i	i	i
COc1ccc(/C=C/C(=O)NCCSCc2ccco2)cc1OC	i	i	?	i	i	nt	nt	nt	nt	nt	nt	nt	nt
Cc1ccccc1/C=N/n1c(-c2cc(-c3ccccc3)n[nH]2)n[nH]c1=S	i	37	?	41	i	nt	nt	i	i	i	i	i	i
O=C(Nc1c(C(=O)Nc2ccccc2)cnn1-c1ccccc1)c1ccco1	i	i	i	i	i	i	nt	nt	nt	nt	nt	nt	nt
S=C(Nc1ccc2nsnc2c1)N1CCCCC1	2.5	i	i	i	i	i	86	nt	nt	nt	nt	nt	nt
O=c1[nH]cnc2c1oc1ccccc12	i	i	i	143.1[activator]	i	i	116.7	i	i	i	i	i	i
Cc1cccc2cc(COC(=O)c3ccccn3)c(=O)[nH]c12	-25	i	i	i	i	i	69	i	i	i	i	i	i
CCOC(=O)C(C)n1cnc2c(nnn2-c2cccc(Cl)c2)c1=O (stereo not given)	i	i	i	i	i	i	nt	nt	nt	nt	nt	nt	nt
Cc1nnc(SCC(=O)Nc2cc(C(C)(C)C)nn2-c2ccccc2)s1	i	i	i	i	i	i	nt	nt	nt	nt	nt	nt	nt
CN(NC1CC(=O)N(c2ccccc2)C1=O)c1ccccc1 (stereo not given)	i	i	i	i	i	i	nt	nt	nt	nt	nt	nt	nt
COc1ccc(N2CCN(C(=O)c3cccn4c(=O)c5ccccc5nc34)CC2)cc1	i	i	i	i	i	i	nt	nt	nt	nt	nt	nt	nt
CCc1ccc(NC(=O)CSc2nnc(Cn3c(=O)sc4ccccc43)n2C)cc1	i	i	i	i	i	i	nt	nt	nt	nt	nt	nt	nt
Clc1cc2cccnc2c2ccccc12	i	-47	-24	3.0	i	i	nt	i	i	i	i	i	i
O=[N+]([O-])c1cc2c(cc1/C=N/n1c(-c3ccccc3)n[nH]c1=S)OCO2	i	i	i	i	i	i	nt	nt	nt	nt	nt	nt	nt
CCN(Cc1ccncc1)S(=O)(=O)c1ccc(C(C)=O)cc1	i	i	i	i	i	i	nt	nt	nt	nt	nt	nt	nt
C/C(=N/NC(=O)CCC(=O)Nc1cccc(Cl)c1)c1ccc(C)cc1	i	i	i	i	i	i	nt	nt	nt	nt	nt	nt	nt
Cc1[nH]n(-c2ccccc2)c(=S)c1C=Nc1cccc([N+](=O)[O-])c1	19	i	i	i	i	i	95	i	54	i	5.9	i	9.1
O=C(CSC1CC(=O)N(c2ccc(C(=O)O)cc2)C1=O)Nc1ccc(Cl)cc1 (stereo not given)	i	i	241.4[activator]	i	117	i	123.5	i	i	i	i	i	i
CN1CCN(C2=C(Cl)C(=O)C(c3cnc(N4CCCCC4)s3)=C(Cl)C2=O)CC1	14.1	i	i	i	i	i	70.1	i	27.5	18.2	-8.3	63.1	-8.1
CC(=O)N(C1=C(Cl)C(=O)c2ccccc2C1=O)C1CCCCC1	3.0	i	?	54	i	nt	87	nt	nt	nt	nt	nt	nt
O=C(O)c1nccnc1C(=O)NCCc1c[nH]c2ccccc12	i	i	?	i	i	i	nt	nt	nt	nt	nt	nt	nt
O=C(Nc1ccc2c(c1)N(Cc1ccccc1)C(=O)c1ccccc1S2)NC1CC1	i	i	i	i	i	i	nt	nt	nt	nt	nt	nt	nt
Cc1ccc(-c2nn[nH]n2)cc1	nt	nt	nt	nt	nt	i	nt	i	i	i	i	i	i
COc1ccc(-c2nnc(SCC(=O)Nc3cc(F)ccc3C)o2)cc1	i	i	185[activator]	i	116	i	120	nt	nt	nt	nt	nt	nt
SMILES	RGS16-Gao	RGS4-Gao reg	RGS7-Gao	RGS8-Gao reg	Avidin bead fluor	GSH bead fluor	RGS4-Gao HTS	Biotin-avidin	RGS8-Gao confirm	RGS7-Gao single	RGS16-Gao single	RGS4-Gao confirm	RGS19-Gao conf
COc1ccc(NC(=S)N2CCN(CCN3C(=O)c4cccc5cccc(c45)C3=O)CC2)cc1	i	i	?	i	i	i	nt	nt	nt	nt	nt	nt	nt
CCCCOC(=O)c1ccc(NC(=O)c2ccccc2OC)cc1	18	i	i	i	i	i	77	i	i	i	i	i	i
Cc1ccc(C2=N/C(=C\N3CCCCC3)C(=O)O2)cc1	204[activator]	198[activator]	169[activator]	i	89	i	nt	i	i	i	i	i	i
O=C(c1cnccn1)N(Cc1cccs1)C1(C(=O)NC2CCCCC2)CCCCC1	245.6[activator]	i	i	i	i	i	114.9	i	i	66.7	i	i	i
COc1ccc(OC)c(NC(=O)CSc2nnc(CNC(=O)COc3ccc(Cl)cc3)o2)c1	i	i	159.5[activator]	i	68	i	105.2	i	i	i	i	i	i
CCOC(=O)C(=O)Nc1ccccc1C(N)=O	nt	nt	nt	nt	nt	i	nt	i	i	i	i	i	i
Cc1ccc(Cl)c(OC(=O)c2nn(C(C)C)c(=O)c3ccccc23)c1	247.8[activator]	i	i	i	i	i	101.4	i	i	i	i	i	i
O=C(CSCc1cccc(Br)c1)N1CCOCC1	i	i	i	i	i	i	nt	nt	nt	nt	nt	nt	nt
O=c1c(Cl)c(NCc2ccccc2)cnn1C12CC3CC(CC(C3)C1)C2	i	i	i	i	i	i	nt	nt	nt	nt	nt	nt	nt
Cc1cccc2cc3c(N)c(C(=O)N4CCc5ccccc54)sc3nc12	i	i	i	i	i	i	nt	nt	nt	nt	nt	nt	nt
O=C(Cn1cnc2c(cnn2-c2ccccc2)c1=O)Nc1ccc(S(=O)(=O)N2CCOCC2)cc1	20	i	i	i	i	i	95	i	i	i	i	i	189[activator]
Cn1nc(C(F)(F)F)c(-c2ccc(F)cc2)c1NC(=O)c1ccco1	176[activator]	188[activator]	?	i	61	nt	nt	i	i	74	i	i	i
CCCCCCC(=O)Nc1nnc(CC)s1	i	i	i	i	i	i	nt	nt	nt	nt	nt	nt	nt
